In the library only some 2.5% were active in any assay of this set; here they are far more common.
ASK1 inh = inhibitors of human ASK1 kinase | AlphaScreen MKK6 phosphorylation by ASK1, luminescence | 22,000 tested, 0.99% active | Q99683 | inhibition, % at 7.44 µM | AID 1159602; in the data active = inhibition above about 35%
ULK1 inh = inhibitors of human ULK1 kinase. 30,000 tested, 1.9% active. inhibition, % at 5.96 µM. AlphaScreen Atg13 phosphorylation by ULK1, luminescence; in the data active = inhibition above about 43%
Target sequence (O75385 whole entry, looked up): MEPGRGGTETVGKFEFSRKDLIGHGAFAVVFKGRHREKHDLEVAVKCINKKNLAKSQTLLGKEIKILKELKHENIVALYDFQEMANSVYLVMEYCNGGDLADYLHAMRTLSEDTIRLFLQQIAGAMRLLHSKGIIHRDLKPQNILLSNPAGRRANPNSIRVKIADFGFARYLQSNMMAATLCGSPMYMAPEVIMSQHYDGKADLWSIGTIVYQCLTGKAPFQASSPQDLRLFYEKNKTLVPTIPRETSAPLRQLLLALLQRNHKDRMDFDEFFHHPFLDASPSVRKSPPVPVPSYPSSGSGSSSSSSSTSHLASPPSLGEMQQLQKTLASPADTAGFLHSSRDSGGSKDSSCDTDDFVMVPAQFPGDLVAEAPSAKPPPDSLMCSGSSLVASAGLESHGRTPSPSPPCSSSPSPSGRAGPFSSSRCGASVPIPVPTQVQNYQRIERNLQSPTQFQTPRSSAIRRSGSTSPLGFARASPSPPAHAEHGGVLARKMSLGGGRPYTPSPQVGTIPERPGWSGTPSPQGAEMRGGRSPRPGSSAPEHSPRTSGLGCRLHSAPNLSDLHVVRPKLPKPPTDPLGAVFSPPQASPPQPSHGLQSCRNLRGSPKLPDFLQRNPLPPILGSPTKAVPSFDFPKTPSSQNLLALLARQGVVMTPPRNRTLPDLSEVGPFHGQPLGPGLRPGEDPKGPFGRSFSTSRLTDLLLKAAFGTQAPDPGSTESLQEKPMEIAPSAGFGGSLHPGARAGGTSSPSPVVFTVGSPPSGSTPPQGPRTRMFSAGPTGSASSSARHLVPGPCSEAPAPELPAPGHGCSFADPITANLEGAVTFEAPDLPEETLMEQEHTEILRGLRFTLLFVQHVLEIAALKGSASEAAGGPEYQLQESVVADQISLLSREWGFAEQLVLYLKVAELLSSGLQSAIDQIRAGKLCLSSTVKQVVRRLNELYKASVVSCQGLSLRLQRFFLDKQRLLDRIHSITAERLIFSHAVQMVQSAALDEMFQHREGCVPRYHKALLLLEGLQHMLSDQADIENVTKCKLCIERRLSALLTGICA
Each line names hits and unclear results; the compound was inactive in the other large screens.

O=C(O)c1ccc(OCCN2CCCCC2)cc1	none (no result: ASK1 inh)
CC(=O)Nc1ccc(Nc2nc(NCCCN3CCCC3=O)ncc2C)cc1	none
COc1ccc(-c2nc(NCCCN3CCCC3=O)c3ncn(-c4ccsc4)c3n2)cc1	none
Cn1c(Nc2nc(NCCO)c3ncn(CCN4CCCC4=O)c3n2)nc2ccccc21	ULK1 inh 73
COc1cc(Nc2ncc(C(=O)Nc3ccccc3)s2)cc(OC)c1OC	none
NCCn1ncc2c(N3CCN(Cc4ccccc4)CC3)ncnc21	none (no result: ASK1 inh)
CN(Cc1ccccc1)C(=O)CN(c1ccc(F)cc1)S(=O)(=O)c1ccccc1	none (no result: ASK1 inh)
c1ccc(Nc2cc(Nc3ccncn3)ncn2)cc1	ULK1 inh 46
Cc1ncn(-c2ccc(Nc3nccc(-c4ccc(N5CCCC(O)C5)c(C#N)c4)n3)cc2)n1 (stereo not drawn)	ULK1 inh 80
CCCNc1cc(NCCCN2CCCC2=O)ncn1	none
CC(=O)c1cccc(-c2nc(N)c3[nH]cnc3n2)c1	none
N#C/C(=C/c1ccc(OCC(=O)O)c(Cl)c1)C(=O)N1CCOCC1	none (no result: ASK1 inh)
Cc1nc(C)n(-c2ccc(Nc3nccc(-c4cncc(F)c4)n3)cc2)n1	none
c1ccc(CNc2nc(Nc3ncccn3)nc3c2ncn3-c2ccccc2)cc1	none
Cc1ccccc1C(=O)N(C1CCN(C)CC1)C1CCN(Cc2ccccc2)CC1	none (no result: ASK1 inh)
COc1cc(Nc2nc(-c3c(C)nn(C)c3C)nc3c2ncn3-c2ccccc2)cc(OC)c1OC	none
Nc1nc(N2CCOCC2)nc2c1ncn2CCN1CCCC1=O	none
CNC(=O)c1ccc(Nc2cc(Nc3ccccc3C(=O)NC)c(C(F)(F)F)cn2)nc1	ULK1 inh 87
COc1ccc2c(c1)C[C@H](C(=O)Nc1ccc(-c3cn[nH]c3)cc1OCCN1CCCC1)NC2	none
CC(C)n1c(N2CCN(c3ccccn3)CC2)nc2c(NCc3cccnc3)ncnc21	none
CNC(=O)c1ccccc1Nc1cc(Nc2ccc(-c3cncnc3)cc2)ncc1C(F)(F)F	ULK1 inh 70
Cc1[nH]ncc1-c1ccc(NC(=O)C(O)c2ccc(F)cc2)cc1 (stereo not drawn)	none
CCN(CC)C(=O)C1CCCN(c2cccc(C(=O)Nc3ccc(N4CCOCC4)cc3)n2)C1 (stereo not drawn)	ULK1 inh 52
c1cc(-n2cnc3c(Nc4ccc5c(c4)OCO5)nc(NCCN4CCOCC4)nc32)cs1	none
O=C(CCCc1c[nH]c2ccccc12)NCC1CCCO1 (stereo not drawn)	none (no result: ASK1 inh)
CCN(CC)C(=O)C1CCCN(c2nc(C(=O)NCCN(C(C)C)C(C)C)cs2)C1 (stereo not drawn)	none
Cc1cc(NC2CC2)nc(Nc2cccc(N(C)C)c2)n1	none
c1cc(OCCN2CCCCC2)cc(-c2n[nH]c3ccc(-c4ncn[nH]4)cc23)c1	ULK1 inh 45
N#Cc1cc(-c2ccnc(Nc3ccc(N)cc3)n2)ccc1N1CCC(O)CC1	ULK1 inh 85
CC(=O)Nc1ccc(NC(=O)c2ccc3nc(Nc4ccncc4)sc3c2)cc1	none
NC(=O)c1ccc(-c2cccc(C(=O)NC3CC3)n2)cc1	none
CC(C)N(CCNc1cc(N2CCC(N3CCOCC3)CC2)nc(N)n1)C(C)C	none
Cc1cc(Nc2ccc(OCCN3CCCCC3)cc2)nc(-c2cccc(OC(F)(F)F)c2)n1	none
Cn1cc(-c2ccc3cnc(Nc4ccc(-n5cnc(N6CCOCC6)n5)cc4)nc3c2-c2ccccc2)cn1	none
O=C(Cc1csc(NC(=O)c2ccccc2)n1)Nc1ccc(F)c(F)c1	none (no result: ASK1 inh)
O=C1CCCN1CCCNc1nc(NCc2cccnc2)nc2c1ncn2Cc1ccc(C(F)(F)F)cc1	none
Cc1nn(C)c(C)c1-c1nc(NCc2ccccc2)c2ncn(C3CCCCC3)c2n1	none
Cc1nc(C)n(-c2ccc(Nc3nccc(-c4cc(F)cc(-c5ccnn5C)c4)n3)cc2)n1	none
O=C(Nc1ccc(N2CCOCC2)cc1)c1cccc(Nc2ccncn2)n1	ULK1 inh 52
O=C(Nc1ccc(N2CCOCC2)cc1)c1cccc(Nc2ccc3ncccc3c2)n1	ULK1 inh 46
COc1cc(Nc2ncc(C)c(NCCCN3CCCC3=O)n2)cc(OC)c1OC	ULK1 inh 76
Cc1ccc(-c2cccc3cnc(Nc4cccc(C(=O)NC5CC5)c4)nc23)cn1	ULK1 inh 59
COC(=O)c1ccc(/C=C/C(=O)c2ccc3c(c2)OCCO3)cc1	ULK1 inh 43 (no result: ASK1 inh)
COc1cc2nc(Nc3ccc(N4CCOCC4)cc3)nc(NCCc3ccc(O)cc3)c2cc1OC	none
CCCCC(CC)COC(=O)CC(C(=O)OCC(CC)CCCC)S(=O)(=O)O (stereo not drawn)	ULK1 inh 54 (no result: ASK1 inh)
COc1cc(Nc2cc(Nc3ccncn3)ncn2)cc(OC)c1OC	ULK1 inh 43
CC(C)n1c(Nc2nc3ccccc3n2C)nc2c(Nc3ccccc3)ncnc21	none
Cc1cnc(NCCCN2CCCC2=O)nc1NCCN1CCOCC1	none
Fc1ccc(-c2cc(NCCCN3CCOCC3)nc(-c3ccncc3)n2)cc1	none (no result: ASK1 inh)
Cc1cnc(NCCCN2CCCC2=O)nc1Nc1ccc(N2CCOCC2)cc1	ULK1 inh 46
CNC(=O)c1ccccc1Nc1cc(Nc2ccc3c(c2)CCC(=O)N3C)ncc1C(F)(F)F	ULK1 inh 89
O=C(Nc1ccc(N2CCOCC2)cc1)c1csc(Nc2ccncn2)n1	none
CNC(=O)c1ccccc1Nc1cc(Nc2ccccn2)ncc1C(F)(F)F	ULK1 inh 89
Nc1cccc(-c2nc(NCc3cccnc3)c3[nH]cnc3n2)c1	ULK1 inh 69
O=C(Nc1ccc(N2CCOCC2)cc1)c1csc(Nc2ccc(N3CCOCC3)cc2)n1	none

Assay outcomes from PubChem.
